Reference: PubChem BioAssay AID2283166 (EPA ToxCast)
Inconclusive results are not listed. Active and inactive are the calls of the source. The calls were made as follows: active = hit-call score of the fitted dose curve at least 0.9, where 1 is the maximum; inconclusive = response in the unintended direction; inactive = score below 0.9.

Each molecule was assayed against human Interleukin-1 Receptor-Associated Kinase 4 (IRAK4), IRAK4 (gene 51135) (UniProt Q9NWZ3) (assay: NVS_ENZ_hIRAK4: NovaScreen (NVS) Enzymatic Assay for human Interleukin-1 Receptor-Associated Kinase 4 (IRAK4)).
Sequence of human Interleukin-1 Receptor-Associated Kinase 4 (IRAK4), IRAK4 (gene 51135) (Q9NWZ3 whole entry, looked up): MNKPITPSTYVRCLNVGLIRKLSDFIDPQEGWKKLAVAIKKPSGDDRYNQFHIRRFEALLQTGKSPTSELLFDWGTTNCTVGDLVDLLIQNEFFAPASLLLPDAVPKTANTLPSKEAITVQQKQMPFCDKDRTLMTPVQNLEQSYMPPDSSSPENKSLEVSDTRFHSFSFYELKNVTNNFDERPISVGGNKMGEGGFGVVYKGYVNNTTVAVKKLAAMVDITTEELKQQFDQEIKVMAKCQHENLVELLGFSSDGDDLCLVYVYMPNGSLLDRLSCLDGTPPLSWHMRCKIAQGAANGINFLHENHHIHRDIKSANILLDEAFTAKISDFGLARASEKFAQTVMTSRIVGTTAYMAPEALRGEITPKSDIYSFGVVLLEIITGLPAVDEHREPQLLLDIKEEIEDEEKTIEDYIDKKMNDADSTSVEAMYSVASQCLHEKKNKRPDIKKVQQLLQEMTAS
Protocol: NVS_ENZ_hIRAK4 is a biochemical, single-readout assay that uses extracted gene-proteins in a cell-free assay. Measurements were taken 1 hour after chemical dosing in a 384-well plate.NVS_ENZ_hIRAK4 is one of one assay component(s) measured or calculated from the NVS_ENZ_hIRAK4 assay. It is designed to make measurements of enzyme activity, a form of enzyme reporter, as detected with fluorescence intensity signals by Fluorescence and electrophoretic mobility shift technology.Data from the assay component NVS_ENZ_hIRAK4 was analyzed into 1 assay endpoint. This assay endpoint, NVS_ENZ_hIRAK4, was analyzed in the positive analysis fitting direction relative to DMSO as the negative control and baseline of activity. Using a type of enzyme reporter, loss-of-signal activity can be used to understand changes in the enzymatic activity as they relate to the gene IRAK4. Furthermore, this assay endpoint can be referred to as a primary readout, because this assay has produced […] where this one serves a enzymatic activity function. To generalize the intended target to other relatable targets, this assay endpoint is annotated to the kinase intended target family, where the subfamily is […].
Binding assays used specific radioligands (tritiated, iodinated) with non-radioactive competitive displacement ligands in agonist or antagonist protocols (as indicated) and various reference compounds and inhibitors to titrate specific binding to receptors and transporters. Most enzyme assays (CYPs, kinases, phosphatases, proteases, HDACs) used recombinant protein and specific substrates (fluorescence mostly, some colorimetric and radioactive) and inhibitors, followed by a biochemical separation of substrate and product. All assays for the biochemical HTS were initially run in duplicate at a single concentration (10 uM for CYP450 assays and 25 uM for all others). Assay-chemical combinations meeting a pre-defined threshold (e.g., 30% inhibition and other criteria defined below) were then run in singleton concentration-response format with maximum concentration of 20 uM for CYPs and 50 uM for all others. Each assay was run with positive and negative controls, and concurrent controls on every plate. The follow-up (secondary) screen tested active chemical-pairs in concentration series, as well as a few additional assays not tested in the primary screen, some selected negative inactives, and several cases re-run in the concentration series for confirmatory purposes.
`Cc1ccc(N=CN(C)C=Nc2ccc(C)cc2C)c(C)c1` was tested, and the outcome was “inactive”. In the case of `COP(=S)(OC)Oc1ccc([N+](=O)[O-])cc1`, the outcome is reported as “inactive”. `CNC(=S)S` was tested, and the outcome was “inactive”. `CCOC(=O)C(Cl)Cc1cc(-n2nc(C)n(C(F)F)c2=O)c(F)cc1Cl` (stereo not given) was tested, and the outcome was “inactive”. In the case of `CCCCNC(=O)OCC#CI`, the outcome is reported as “inactive”.
